The source made the active and inactive calls. How the source made its calls: active means hit-call score of the fitted dose curve at least 0.9, where 1 is the maximum; inactive means score below 0.9.

Read-out in one test: CD38, CD38 (gene 952)
The experiment in a line: BSK_SAg_CD38: BioMAP Diversity Plus: SAg Assay for CD38 Biomarker Activity (AID 2283087). As to conditions: primary human HUVEC with PBMC; actives raise or lower the signal. Put shortly:
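Fluorescence ELISA of cell-surface CD38 served as the read-out, with either increase or decrease fitted against DMSO controls. Cells were a human umbilical vein endothelium plus PBMC co-culture under SEB/TSST-1 stimulation, measured 24 h after dosing.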
As to `CS(=O)(=O)c1ccc([C@@H](C[C@H]2CCC(=O)C2)C(=O)Nc2cnccn2)cc1Cl`, the outcome was inactive.
The same measure, in the same setting: for `O=C(O)c1cccnc1` the value was “inactive”.
As to `CCc1cc(C2=C(C(=O)O)N(c3ccccc3C(F)(F)F)S(=O)(=O)c3ccccc32)cc2c1OCO2`, the half-maximal activity concentration (AC50) was 19.8 µM (active).
Turning to `CC(C)NCC(O)c1ccc(O)c(O)c1` (stereo not given), the outcome was inactive.
Same read-out and setting: then `Cc1cn([C@H]2C=C[C@@H](CO)O2)c(=O)[nH]c1=O`, with “inactive”; and `CCCCC(CC)COC(=O)CCCCCCCC(=O)OCC(CC)CCCC` (stereo not given), with “inactive”; and `Cc1ccc(C(C)(C)C)c(O)c1`, with “inactive”.
On the same count and under the same terms, then `CCCCC(CC)CO` (stereo not given), with “inactive”; and `CC(N)=O`, with “inactive”.
As to `O=C1OC(c2ccc(O)cc2)(c2ccc(O)cc2)c2ccccc21`, the half-maximal activity concentration (AC50) is 28.7 µM (active).
Take `CC(=O)CC(c1ccccc1)c1c(O)c2ccccc2oc1=O` (stereo not given): the outcome was inactive.
Turning to `Cc1cc(SC2=C(O)C[C@@](CCc3ccc(N)cc3)(C(C)C)OC2=O)c(C(C)(C)C)cc1CO`, the outcome was inactive.
In the case of `Oc1ccccc1O`, the outcome was inactive.
Same read-out and setting: then `CCc1nc(N)nc(N)c1-c1ccc(Cl)cc1`, with “inactive”; and `CCCCOC(=O)CCCCC(=O)OCCCC`, with “inactive”; and `O=NO`, with “inactive”.
For the compound `Cn1cnc2c1c(=O)[nH]c(=O)n2C`, the result was inactive.
As to `Cc1c(C)c2c(c(C)c1O)CCC(C)(COc1ccc(CC3SC(=O)NC3=O)cc1)O2` (stereo not given), the AC50 was 24.9 µM (active).
Consider `CCCC(=O)O`, for which the result was inactive.
Turning to `O=C(O)c1[nH]n(-c2ccc(S(=O)(=O)O)cc2)c(=O)c1N=Nc1ccc(S(=O)(=O)O)cc1`, the outcome was inactive.
Turning to `C=CCc1ccc(OC)c(OC)c1`, the outcome was inactive.
Consider `OCC(O)CO`, for which the outcome was inactive.
Same read-out and setting: then `CC(=O)O`, with “inactive”; and `CCOCCOCCO`, with “inactive”.
Same read-out and setting: then `CC(C)c1cccc(C(C)C)c1NC(=O)NS(=O)(=O)c1cc(C(C)(C)O)co1`, with “inactive”; and `CCCCCCCC(=O)OC`, with “inactive”.
The same measure, in the same setting: for `Nc1nc(Cl)nc2c1ncn2[C@H]1C[C@H](O)[C@@H](CO)O1` the value was “inactive”; for `CCCCCCC(CCCCCCCCCCC(=O)OCC(COC(C)=O)OC(C)=O)OC(C)=O` (stereo not given), “inactive”.
Regarding `c1ccc2occc2c1`, the outcome was inactive.
Regarding `CCCCc1nc2cccnc2n1Cc1ccc(-c2ccccc2-c2nnn[nH]2)cc1`, the result was inactive.

Read-out in another test: CD40, CD40 (gene 958)
The test is described as follows: BSK_SAg_CD40: BioMAP Diversity Plus: SAg Assay for CD40 Biomarker Activity (AID 2283088). As to conditions: primary human HUVEC with PBMC; actives raise or lower the signal. Put shortly: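 HUVEC/PBMC co-culture, 24 h post-dose; CD40 by ELISA, fluorescence intensity; bidirectional fit vs DMSO negative control.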
On to `CS(=O)(=O)c1ccc([C@@H](C[C@H]2CCC(=O)C2)C(=O)Nc2cnccn2)cc1Cl`, for which the outcome was inactive.
Same read-out and setting: then `O=C(O)c1cccnc1`, with “inactive”.
Still for that read-out and setting: then `CCc1cc(C2=C(C(=O)O)N(c3ccccc3C(F)(F)F)S(=O)(=O)c3ccccc32)cc2c1OCO2`, with “inactive”; and `CC(C)NCC(O)c1ccc(O)c(O)c1` (stereo not given), with “inactive”; and `Cc1cn([C@H]2C=C[C@@H](CO)O2)c(=O)[nH]c1=O`, with “inactive”.
Same read-out and setting: for `CCCCC(CC)COC(=O)CCCCCCCC(=O)OCC(CC)CCCC` (stereo not given) the value was “inactive”.
`Cc1ccc(C(C)(C)C)c(O)c1`: the outcome was inactive.
With `CCCCC(CC)CO` (stereo not given), the result was inactive.
On to `CC(N)=O`, for which the outcome was inactive.
Turning to `O=C1OC(c2ccc(O)cc2)(c2ccc(O)cc2)c2ccccc21`, the AC50 is 29 µM (active).
As for `CC(=O)CC(c1ccccc1)c1c(O)c2ccccc2oc1=O` (stereo not given), the result was inactive.
On the same count and under the same terms, then `Cc1cc(SC2=C(O)C[C@@](CCc3ccc(N)cc3)(C(C)C)OC2=O)c(C(C)(C)C)cc1CO`, with “inactive”.
For `Oc1ccccc1O`, the AC50 was 4.21 µM (active).
With `CCc1nc(N)nc(N)c1-c1ccc(Cl)cc1`, the result was inactive.
As for `CCCCOC(=O)CCCCC(=O)OCCCC`, the outcome was inactive.
Turning to `O=NO`, the outcome was inactive.
Turning to `Cn1cnc2c1c(=O)[nH]c(=O)n2C`, the result was inactive.
Turning to `Cc1c(C)c2c(c(C)c1O)CCC(C)(COc1ccc(CC3SC(=O)NC3=O)cc1)O2` (stereo not given), the concentration at half-maximal activity (AC50) is 14.9 µM (active).
Turning to `CCCC(=O)O`, the outcome was inactive.
Take `O=C(O)c1[nH]n(-c2ccc(S(=O)(=O)O)cc2)c(=O)c1N=Nc1ccc(S(=O)(=O)O)cc1`: the outcome was inactive.
With `C=CCc1ccc(OC)c(OC)c1`, the outcome was inactive.
Still for that read-out and setting: then `OCC(O)CO`, with “inactive”; and `CC(=O)O`, with “inactive”; and `CCOCCOCCO`, with “inactive”.
Still for that read-out and setting: then `CC(C)c1cccc(C(C)C)c1NC(=O)NS(=O)(=O)c1cc(C(C)(C)O)co1`, with “inactive”; and `CCCCCCCC(=O)OC`, with “inactive”.
Turning to `Nc1nc(Cl)nc2c1ncn2[C@H]1C[C@H](O)[C@@H](CO)O1`, the AC50 was 1.6 µM (active).
Consider `CCCCCCC(CCCCCCCCCCC(=O)OCC(COC(C)=O)OC(C)=O)OC(C)=O` (stereo not given), for which the result was inactive.
The same measure, in the same setting: then `c1ccc2occc2c1`, with “inactive”.
The same measure, in the same setting: then `CCCCc1nc2cccnc2n1Cc1ccc(-c2ccccc2-c2nnn[nH]2)cc1`, with “inactive”.

Read-out in the next test: CD69, CD69 (gene 969)
The test is described as follows: BSK_SAg_CD69: BioMAP Diversity Plus: SAg Assay for CD69 Biomarker Activity (AID 2283089).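 On AC50: cell surface CD69 protein quantified by ELISA with fluorescence detection.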 As to conditions: primary human HUVEC with PBMC; actives raise or lower the signal. Summed up: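 HUVEC co-cultured with PBMC were dosed with chemical, and CD69 was measured by ELISA with fluorescence read-out 24 h later. Bidirectional curve fitting used DMSO as negative control and activity baseline.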
In the case of `CS(=O)(=O)c1ccc([C@@H](C[C@H]2CCC(=O)C2)C(=O)Nc2cnccn2)cc1Cl`, the outcome was inactive.
For `O=C(O)c1cccnc1`, the outcome was inactive.
As to `CCc1cc(C2=C(C(=O)O)N(c3ccccc3C(F)(F)F)S(=O)(=O)c3ccccc32)cc2c1OCO2`, the AC50 is 11.1 µM (active).
Turning to `CC(C)NCC(O)c1ccc(O)c(O)c1` (stereo not given), the outcome was inactive.
Still for that read-out and setting: for `Cc1cn([C@H]2C=C[C@@H](CO)O2)c(=O)[nH]c1=O` the value was “inactive”.
Still for that read-out and setting: then `CCCCC(CC)COC(=O)CCCCCCCC(=O)OCC(CC)CCCC` (stereo not given), with “inactive”.
`Cc1ccc(C(C)(C)C)c(O)c1`: the result was inactive.
Same read-out and setting: for `CCCCC(CC)CO` (stereo not given) the value was “inactive”; for `CC(N)=O`, “inactive”.
As to `O=C1OC(c2ccc(O)cc2)(c2ccc(O)cc2)c2ccccc21`, the half-maximal activity concentration (AC50) was 20 µM (active).
In the case of `CC(=O)CC(c1ccccc1)c1c(O)c2ccccc2oc1=O` (stereo not given), the result was inactive.
On to `Cc1cc(SC2=C(O)C[C@@](CCc3ccc(N)cc3)(C(C)C)OC2=O)c(C(C)(C)C)cc1CO`, for which the outcome was inactive.
As to `Oc1ccccc1O`, the AC50 was 5.69 µM (active).
`CCc1nc(N)nc(N)c1-c1ccc(Cl)cc1`: the result was inactive.
Take `CCCCOC(=O)CCCCC(=O)OCCCC`: the outcome was inactive.
On the same count and under the same terms, for `O=NO` the value was “inactive”.
On to `Cn1cnc2c1c(=O)[nH]c(=O)n2C`, for which the result was inactive.
With `Cc1c(C)c2c(c(C)c1O)CCC(C)(COc1ccc(CC3SC(=O)NC3=O)cc1)O2` (stereo not given), the concentration at half-maximal activity (AC50) was 21.5 µM (active).
On to `CCCC(=O)O`, for which the result was inactive.
With `O=C(O)c1[nH]n(-c2ccc(S(=O)(=O)O)cc2)c(=O)c1N=Nc1ccc(S(=O)(=O)O)cc1`, the result was inactive.
As for `C=CCc1ccc(OC)c(OC)c1`, the outcome was inactive.
With `OCC(O)CO`, the result was inactive.
In the case of `CC(=O)O`, the outcome was inactive.
On the same count and under the same terms, then `CCOCCOCCO`, with “inactive”.
On the same count and under the same terms, then `CC(C)c1cccc(C(C)C)c1NC(=O)NS(=O)(=O)c1cc(C(C)(C)O)co1`, with “inactive”; and `CCCCCCCC(=O)OC`, with “inactive”.
Take `Nc1nc(Cl)nc2c1ncn2[C@H]1C[C@H](O)[C@@H](CO)O1`: the AC50 was 4.31 µM (active).
Consider `CCCCCCC(CCCCCCCCCCC(=O)OCC(COC(C)=O)OC(C)=O)OC(C)=O` (stereo not given), for which the outcome was inactive.
Still for that read-out and setting: for `c1ccc2occc2c1` the value was “inactive”.
On the same count and under the same terms, for `CCCCc1nc2cccnc2n1Cc1ccc(-c2ccccc2-c2nnn[nH]2)cc1` the value was “inactive”.

The values are drawn from PubChem BioAssay (EPA / NIEHS).
